# Screens from PubChem.
# Hits are enriched below; roughly 7.5% of the tested compounds scored in any of these assays.
# NPC1 prom act = NPC1 promoter activation; Huh7 NPC1 promoter luciferase reporter, 24 h; Potency, µM (doses to about 9.22 µM), without a hit: at the top dose activation, usual class: activators; 320,000 tested, 2.4% active; AID 485313; further: % of control where 0% means no effect; nearly all actives have a fitted effect of over 60% in size
#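 Huh7 cells stably carrying NPC1 promoter–luciferase, plated in Opti-MEM with 10% FBS for 2 h, were exposed to compound in DMSO for 24 h at 37 °C; luciferase reagent was added for 10 min and luminescence read.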
# Rab9 prom act = Rab9 promoter activation | Potency, µM (highest dose often 9.22 µM), without a hit: top-dose activation, negative = inhibition, most hits filed as activators | Huh7 Rab9 promoter-luciferase reporter, luminescence, 24 h | 320,000 tested, 2.8% active | AID 485297; further: % of control where 0% means no effect; nearly all actives have a fitted effect of over 60% in size
#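 Huh7 cells stably carrying a Rab9 promoter-luciferase reporter, 1500 cells per well in OP-MEM I with 10% FBS, treated with compound 24 hours at 37C. Luciferase activity read by luminescence after 10 minutes with Amplite reagent.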
# ELG1 genotoxic = induces genotoxicity in HEK293T cells with luciferase-tagged ELG1; HEK293T ELG1-luciferase reporter, luminescence, 16 h; Potency, µM (top dose mostly 46 µM), for inactives: at the highest dose activity change, positive = activation, hits mostly activators; 330,000 tested, 1.3% active; AID 504466; further: % of control where 0% means no effect; nearly all actives have a fitted effect of over 60% in size
#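 Cells (2,000/well) expressing the ELG1-luciferase fusion are dosed by pin tool and kept 16 hr at 37 °C, 5% CO2. Signal comes from ONE-Glo luciferase reagent after 30 min at room temperature.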
# SMN2 splice enh = increases expression of the SMN2 splice variant; HEK293 SMN2-luciferase splicing reporter, luminescence, 30-36 h; Potency, µM (titrated, usually from 46.1 µM), for the others: at the highest dose activity change, positive = activation, hits mostly activators; 210,000 tested, 2.8% active; further: % of control where 0% means no effect; nearly all actives have a fitted effect of over 55% in size
#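 qHTS luciferase splicing reporter: luminescence rises when SMN2 exon 7 is included in transfected HEK293 cells. Compound exposure lasted 30-36 h at 37C, with 4.5 mM final sodium butyrate as control, followed by a ONE-Glo read.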
# KinaseGlo FLuc = counter-screen: inhibitors of Kinase-Glo firefly luciferase; Q27757; Kinase-Glo luciferase, ATP luminescence, 8 min; AID 1379; 200,000 tested, 0.28% active; Potency, µM (titrated, usually from 38.3 µM), inactives show at the highest dose activity change, negative = inhibition, most hits filed as inhibitors; further: on the % scale 0 is the no-effect control and ±100 the full control effect; nearly all actives have a fitted effect of over 60% in size
#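 Luminescence was the read-out, taken after 8-minute incubation at ambient temperature. Luciferase turned over luciferin with 10 uM ATP in imidazole pH 7.2 buffer containing KCl, MgCl2, Tween 20 and BSA.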
# FLuc modulator = inhibits or activates purified firefly luciferase, miR-21 counter-screen | P08659 | purified FLuc, Km substrates, luminescence inhibition | Potency, µM (doses to about 57.5 µM), for the others: top-dose activity change, negative = inhibition, actives largely listed as inhibitors | 360,000 tested, 6.9% active;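 further: plate controls were vehicle for no effect and reference inhibitor for full effect; nearly all actives have a fitted effect of over 55% in size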
# Target sequence (P08659 whole entry, looked up): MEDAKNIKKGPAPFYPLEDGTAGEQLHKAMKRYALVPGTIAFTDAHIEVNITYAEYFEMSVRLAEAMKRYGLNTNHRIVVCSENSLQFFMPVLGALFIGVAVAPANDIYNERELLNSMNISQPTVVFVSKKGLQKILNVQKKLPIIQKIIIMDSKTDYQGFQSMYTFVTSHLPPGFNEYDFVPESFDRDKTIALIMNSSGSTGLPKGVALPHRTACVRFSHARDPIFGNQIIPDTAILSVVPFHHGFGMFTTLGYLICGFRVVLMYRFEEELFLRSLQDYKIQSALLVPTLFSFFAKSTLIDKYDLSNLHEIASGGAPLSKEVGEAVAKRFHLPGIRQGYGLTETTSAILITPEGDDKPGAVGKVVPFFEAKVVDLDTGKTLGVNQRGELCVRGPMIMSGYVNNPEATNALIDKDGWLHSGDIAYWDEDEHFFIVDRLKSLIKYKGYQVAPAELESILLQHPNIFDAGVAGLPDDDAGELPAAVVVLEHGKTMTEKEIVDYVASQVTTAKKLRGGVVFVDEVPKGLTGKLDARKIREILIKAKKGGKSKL
#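 Purified P. pyralis luciferase (10nM final) with 10uM D-luciferin and 10uM ATP (Km levels) in 50mM Tris acetate pH 7.5, 10mM Mg acetate, 0.01% Tween-20, 0.05% BSA; qHTS 6-point titration, ~60 µM downward; luminescence read.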
# * hit, by the source's call; ? = inconclusive; . = not tested or not shown; [ ] = dose if it differs, or a comment. The call rests on the fitted dose curve; in most records, active means well fitted curve in the direction sought with a large enough effect; inconclusive means small, poorly fitted or top-dose-only effect, or another doubt; inactive means no such curve, though single readings can be large; an effect the other way counts as inactive or inconclusive. Potency means the concentration at half of the fitted maximal effect.
SMILES,NPC1 prom act,Rab9 prom act,ELG1 genotoxic,SMN2 splice enh,KinaseGlo FLuc,FLuc modulator
O=C(O)c1c2c(nc3ccccc13)/C(=C/c1ccc(O)cc1)CC2,?,?,-4%,-53%,-6%,0.54µM*
Cc1c(Cl)cccc1Nc1nc(N)nc(CSCCO)n1,2%,-2%,-2%,1%,3%,2%
Cc1cccc2nc(COc3ccc(-c4ccccc4)cc3)cn12,26%,?,10%,.,-29%,11µM*
CCOc1ccc(C(=O)Nc2cc(-c3cn4cccnc4n3)ccc2C)cc1OCC,.,.,.,.,.,-16%
CCCCC(=O)Nc1cc(-c2nc3ccccc3o2)ccc1OC,.,.,.,7%,.,-11%
COc1cc(C(C)=O)ccc1OCC(=O)Nc1ccc2nc(C)sc2c1,1%,-2%,3%,.,.,.
O=C(Nc1cccc(F)c1)c1ccc2oc(=O)n(Cc3ccccc3)c2c1,.,.,.,.,.,-11%
COc1ccc(NC(=O)/C=C/c2ccccc2)c([N+](=O)[O-])c1,?,3.2µM*,?,10µM*,-6%,?
CCN1CCc2c(sc(NC(=O)c3cc4ccccc4cc3OC)c2C(N)=O)C1,-5%,4%,10%,.,.,9.5µM*
N#Cc1ccccc1NC(=O)c1ccc2c(c1)OCCO2,?,?,?,.,.,21µM*
CCN(CC)c1ccc(/C=C/c2nc3ccccc3s2)cc1,?,4%,0.46µM*,-90%,-12%,0.6µM*
Oc1cccc(Nc2ncnc3c2oc2ccccc23)c1,3.5µM*,?,13µM*,.,.,8.5µM*
N=C1C(c2nc3ccccc3[nH]2)=C(O)CN1c1ccc(CC(=O)O)cc1,-4%,1%,0%,-11%,-4%,-19%
COc1cc2nc(Nc3cccc(F)c3)nc(N)c2cc1OC,0%,0%,-6%,3%,.,?
O=C(Nc1ccon1)c1ccc(Br)s1,12%,9%,-4%,.,.,-12%
O=C(Nc1nccs1)C(Br)C(Br)c1ccccc1 (stereo not drawn),1.1µM*,0.5µM*,?,.,.,4.8µM*
COc1ccc(NC(=S)c2ccc(N(C)C)cc2)cc1,4µM*,1.3µM*,?,11µM*,0%,2.1µM*
Nc1c(C(=O)c2ccc(Cl)cc2)sc2nsc(SCCN3CCOCC3)c12,11%,-4%,-7%,.,.,-10%
CCN(C(=O)CSc1n[nH]c(N)n1)C1CCCCC1,.,.,-2%,.,.,.
Cc1csc(SCc2nnc(-c3ccccc3Br)o2)n1,1.4µM*,1.8µM*,?,.,.,1.7µM*
CC(C)OC(=O)c1c(NC(=O)c2cccs2)sc2c1CCCC2,3%,5%,-7%,-4%,-7%,-1%
CCCN(CCC)CCNC(=O)C1CCN(S(=O)(=O)c2cccc3nsnc23)CC1,0%,0%,-1%,.,.,-1%
CCCCc1nc2c(c3c1C[C@H](C)OC3)CN(S(=O)(=O)c1c(C)noc1C)CC2,.,.,.,4%[9.22 µM],-8%[7.66 µM],.
Cc1cccc(NC(=O)Nc2ccc(C#N)cc2)n1,18%,4%,-34%,11µM*,3%,-15%
Cc1ccc(C2c3c(oc4ccccc4c3=O)C(=O)N2CCCN2CCOCC2)o1 (stereo not drawn),2%,1%,7%,7.1µM*,-3%,3%
SMILES,NPC1 prom act,Rab9 prom act,ELG1 genotoxic,SMN2 splice enh,KinaseGlo FLuc,FLuc modulator
Oc1ccc(N=Cc2ccc(-c3cccs3)s2)cc1,-4%,-1%,0%,-34%,-2%,8.5µM*
Cc1ccn2c(=O)c(C(=O)NCCc3ccc(S(N)(=O)=O)cc3)c(O)nc2c1,.,.,.,-1%,.,-4%
Cc1nn(-c2ccc(F)cc2)c(Cl)c1/C=N/NC(=O)c1cccs1,?,2µM*,17%,?,3%,?
CCCn1cnc2c(sc3nc4c(cc32)CSC(C)(C)C4)c1=O,2.8µM*,1.6µM*,4.6µM*,13µM*,1%,?
CCN(CC)c1ccc2cc(-c3nnc(-c4ccccc4)o3)c(=O)oc2c1,2.8µM*,?,?,11µM*,2%,?
CCN(c1ccccc1)S(=O)(=O)c1nnc(NC(=O)c2ccccc2)s1,.,.,.,.,.,2.4µM*
